Data on 27 molecules can be found in PubChem BioAssay (EPA / NIEHS).

Records with an inconclusive call do not appear. Active and inactive are the calls of the source. The calls were made as follows: active = hit-call score of the fitted dose curve at least 0.9, where 1 is the maximum; inconclusive = response in the unintended direction; inactive = score below 0.9.

Read-out in this assay: ABC Transporter (ABCB11), ABCB11 (gene 8647)
Description: CLD_ABCB11_48hr: CellzDirect (CLD) Gene Expression Assay for ABC Transporter (ABCB11) at 48 hours (AID 2283697). As to the method: CLD_48hr is a cell-based, multiplexed-readout assay that uses hepatocyte, a human liver primary cell, with measurements taken at 48 hours after chemical dosing in a 96-well plate.CLD_ABCB11_48hr is one of 16 assay component(s) measured or calculated from the CLD_48hr assay. It is designed to make measurements of mRNA induction, a form of inducible reporter, as detected with chemiluminescence signals by Quantitative Nuclease Protection Assay (qNPA) technology.Data from the assay component CLD_ABCB11_48hr was analyzed at the endpoint, CLD_ABCB11_48hr, in the positive analysis fitting direction relative to DMSO as the negative control and baseline of activity. Using a type of inducible reporter, gain-of-signal activity can be used to understand changes in the reporter gene as they relate to the gene ABCB11. Furthermore, this assay endpoint can be referred to as a primary readout. To generalize the intended target to other relatable targets, this assay endpoint is annotated to the transporter intended target family, where subfamily is ABC transporter.
Human hepatocyte cultures were treated daily for two consecutive days with fresh dosing solutions containing appropriate concentrations of the 320 ToxCast chemicals (chemical identities were blinded to CellzDirect and other ToxCast collaborators), vehicle control (0.2% DMSO), and positive control inducers as summarized in Table 1. Due to the large number of treatment groups and chemicals examined, the ToxCast chemicals were divided into two groups (spanning two independent cultures of hepatocytes from separate donor preparations (Hu778: ToxCast plates 1 and 2; Hu776: ToxCast plates 3 and 4). Each preparation of human hepatocyte cultures was treated with respective vehicle control, medium only control, set of six positive controls/reference chemicals for the five hepatic receptor pathways, and a subset of eight of the ToxCast chemicals (indoxacarb, pyrithiobac-sodium, norflurazon, cyhalofop-butyl, methomyl, thiram, acetochlor, and propiconazole). These replicate data, coupled with internal replicates designed within the blinded ToxCast chemical library, provided additional data to evaluate interindividual differences between hepatocyte preparations and their potential impact on chemical profiles.Cell morphology and integrity were evaluated using phase-contrast microscopy as an indicator of hepatocyte cell health (Tyson & Green, 1987). Cultures for each treatment group (i.e., media, vehicle [0.2% DMSO], positive control inducers [multiple concentrations], and the ToxCast chemicals [multiple concentrations]) were observed and cell morphology was assessed relative to vehicle control cultures at each harvest time point (0, 6, 24, or 48 h). […] Images were evaluated at the conclusion of the study to assess changes in cell integrity and account for the effects of chemical exposure on uncharacteristic changes in concentration-dependent gene expression profiles. The results from these determinations of apparent cytotoxicity were annotated (yes/no) alongside the corresponding qNPA data for reference.At the conclusion of each treatment period, hepatocyte cultures (96-well) were washed with 1 volume of HBSS, lysed by addition of 25 ul ArrayPlate lysis buffer (HTG, Tucson, AZ), and 70 ul/well of Denaturation Oil, denatured by incubation at 95C for 10 min, and frozen at approximately -70C until analysis by nuclease protection assay (qNPA) (Roberts et al., 2007). For qNPA analysis, cell lysates were thawed at 50C for approximately 30 min, qNPA probes were added, and samples were incubated at 95C for 10 min to begin the detection process by denaturing the target RNA, dissociating the duplexes and secondary structure hybridization. At the conclusion of the hybridization period, S1 nuclease reagent was added to each sample to digest all nonprotected nucleotides at 50C for 60-90 min. […]
On to `CCCSP(=O)(OCC)Oc1ccc(Br)cc1Cl` (configuration not stated), for which the molecule was classed as inactive.

As for `COP(=O)(OC)C(O)C(Cl)(Cl)Cl` (configuration not stated), the call was inactive. `CCOC(=O)CC(SP(=O)(OC)OC)C(=O)OCC` (configuration not stated): the result was inactive. Still for that read-out and setting: for `CCCCOC(=O)[C@@H](C)Oc1ccc(Oc2ccc(C#N)cc2F)cc1` the value was “inactive”; for `CN(C)C(=O)Nc1cccc(C(F)(F)F)c1`, “inactive”; for `CCOP(=O)(SC(C)CC)N1CCSC1=O` (configuration not stated), “inactive”. Take `CCOP(=S)(Oc1cnc(C(C)(C)C)nc1)OC(C)C` (configuration not stated): the outcome was inactive. Same read-out and setting: for `CC(C)=CC1C(C(=O)OCN2C(=O)C3=C(CCCC3)C2=O)C1(C)C` (configuration not stated) the value was “inactive”; for `COP(=O)(NC(C)=O)SC` (configuration not stated), “inactive”. On the same count and under the same terms, for `O=c1ccc(=O)[nH][nH]1` the value was “inactive”. On to `CC1=NNC(=O)N(/N=C/c2cccnc2)C1`, for which the molecule was called inactive.

With `CCCCOC(=O)c1ccccc1C(=O)O`, the outcome was inactive.

Regarding `CN(C)NC(=O)CCC(=O)O`, the result was inactive. As to `COc1cc(OC)nc(Sc2cccc(Cl)c2C(=O)O)n1`, the molecule was called inactive. Regarding `CCCOc1nn(C(=O)NS(=O)(=O)c2ccccc2C(=O)OC)c(=O)n1C`, the molecule was classed as inactive. The term AC50 denotes the midpoint of the concentration-response curve, whichever way the signal moves. With `C=C(C)[C@H]1Cc2c(ccc3c2O[C@@H]2COc4cc(OC)c(OC)cc4[C@@H]2C3=O)O1`, the AC50 is 3.73 µM (active).

`COP(=O)(OC)SCn1c(=O)oc2cc(Cl)cnc21`: the molecule was classed as inactive. The same measure, in the same setting: to `CC(COc1ccc(Oc2ccccc2)cc1)Oc1ccccn1` (configuration not stated) belongs “inactive”; to `CCCCSP(=O)(SCCCC)SCCCC`, “inactive”. Take `CCOP(=S)(OCC)Oc1ccc2c(C)c(Cl)c(=O)oc2c1`: the call was inactive.

In the case of `CCOP(=O)(OCC)Oc1cc(C)nc(C(C)C)n1`, the call was inactive. Turning to `CC[C@H](C)[C@H]1O[C@]2(C=C[C@@H]1C)C[C@@H]1C[C@@H](C/C=C(\C)[C@@H](O[C@H]3C[C@H](OC)[C@@H](O[C@H]4C[C@H](OC)[C@@H](NC)[C@H](C)O4)[C@H](C)O3)[C@@H](C)/C=C/C=C3\CO[C@@H]4[C@H](O)C(C)=C[C@@H](C(=O)O1)[C@]34O)O2`, the molecule was called inactive.

`N#CSCSC#N`: the call was inactive.

Turning to `CCC(=NOC/C=C/Cl)C1=C(O)CC(C2CCOCC2)CC1=O` (configuration not stated), the molecule was classed as inactive.

As to `CN(C)[C@@H]1C(=O)C(C(N)=O)=C(O)[C@@]2(O)C(=O)C3=C(O)c4c(O)cccc4[C@@](C)(O)[C@H]3[C@H](O)[C@@H]12`, the molecule was classed as inactive. In the case of `COc1cccc(C(=O)NN(C(=O)c2cc(C)cc(C)c2)C(C)(C)C)c1C`, the result was inactive. Same read-out and setting: for `C[N+]1(C)CCCCC1` the value was “inactive”.
